# Data from PubChem BioAssay (NCI).
# The panel holds about 83,000 compounds, 20% with a hit somewhere; the sample as a whole holds those more often.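 The test compound was applied at a single concentration to cells in 96-well plates for 48 hours, and percent growth was recorded.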 Unmarked numbers belong to inactive results. The source made the active and inactive calls. The calls were made as follows: active = growth percent below 10; inactive = the rest.
# What was measured:
# Experiment in all cases: NCI-60 one-dose screen, 48 h (100 = growth as untreated, 0 = no growth, -100 = all killed)
# Details in all cases: 10 µM unless noted
# SK-MEL-2 melanoma = system: SK-MEL-2 melanoma
# SN12C renal = system: SN12C renal
# UO-31 renal = system: UO-31 renal
# TK-10 renal = system: TK-10 renal
# ACHN renal = system: ACHN renal
# CAKI-1 renal = system: CAKI-1 renal
# A498 renal = system: A498 renal
# CCRF-CEM leukemia = system: CCRF-CEM leukemia
# MOLT-4 leukemia = system: MOLT-4 leukemia
# SR leukemia = system: SR leukemia
# OVCAR-8 ovarian = system: OVCAR-8 ovarian
# OVCAR-5 ovarian = system: OVCAR-5 ovarian
# OVCAR-4 ovarian = system: OVCAR-4 ovarian
# SK-OV-3 ovarian = system: SK-OV-3 ovarian
# IGROV1 ovarian = system: IGROV1 ovarian
# OVCAR-3 ovarian = system: OVCAR-3 ovarian
# HS 578T breast = system: HS 578T breast
# NCI/ADR-RES ovarian = system: NCI/ADR-RES ovarian
# RPMI-8226 leukemia = system: RPMI-8226 leukemia
SMILES,growth (SK-MEL-2 melanoma),growth (SN12C renal),growth (UO-31 renal),growth (TK-10 renal),growth (ACHN renal),growth (CAKI-1 renal),growth (A498 renal),growth (CCRF-CEM leukemia),growth (MOLT-4 leukemia),growth (SR leukemia),growth (OVCAR-8 ovarian),growth (OVCAR-5 ovarian),growth (OVCAR-4 ovarian),growth (SK-OV-3 ovarian),growth (IGROV1 ovarian),growth (OVCAR-3 ovarian),growth (HS 578T breast),growth (NCI/ADR-RES ovarian),growth (RPMI-8226 leukemia)
CCCCCCCCCCCCCCCCCCOc1ccc(CC(=O)OCC[N+]2(C)CCCCC2)cc1,104%,89.1%,94.1%,99.1%,97.5%,100%,100%,89.8%,98.6%,102%,96.9%,100%,86.8%,104%,92.6%,101%,108%,104%,–
O=c1c2cc(F)ccc2sc2c(N3CCNCC3)nc3ccc(F)cc3c12,90.5%,54.2%,31.8%,26.6%,-41.6% (active),-96.9% (active),45.5%,-12.1% (active),-36.5% (active),-46.3% (active),3.1% (active),60.3%,-63.8% (active),84%,36.3%,-84.1% (active),46.6%,4.72% (active),–
CCC(C)(c1cc(C(C)(C)C)c(O)c(C(C)(C)C)c1)c1cc(C(C)(C)C)c(O)c(C(C)(C)C)c1,96.2%,101%,92.2%,97.3%,101%,94.2%,101%,98.9%,100%,90.4%,102%,94.5%,103%,100%,–,109%,97%,102%,–
CN1CCN(Cc2ccc(NC(=O)c3cncc(C#Cc4cnccc4C#N)c3)cc2C(F)(F)F)CC1,52%,60.5%,43.5%,108%,66.8%,–,84.9%,59%,66.1%,–,74.2%,60.5%,35.9%,101%,67.2%,86.3%,24%,74%,34.1%
Cc1ccc(S(=O)(=O)N/N=C/C2(c3ccccc3)CC2)cc1,126%,98.7%,93.2%,120%,109%,92.6%,86.6%,88.5%,–,101%,–,109%,98.8%,110%,116%,111%,102%,107%,96.9%
O=C(N/N=C/[C@H](O)[C@H](O)[C@H](O)CO)c1ccc(NC(=O)c2cccnc2)cc1,118%,94.5%,83.7%,104%,109%,94.1%,99.3%,99.2%,109%,99.9%,102%,102%,110%,110%,107%,118%,98.4%,109%,–
O=c1c2cc(F)ccc2sc2c(NCCCNCCO)nc3ccc(F)cc3c12,97.3%,66.1%,31.1%,67.5%,46.9%,27.1%,26.9%,15.1%,18.8%,-25.8% (active),58.5%,73.7%,41.5%,80.4%,43.6%,30.4%,61%,66.5%,–
CCc1nnc(NC(=O)c2nnn(-c3ccccc3)c2-c2ccco2)s1,108%,96.4%,87.4%,115%,94.5%,92.1%,42.7%,77.8%,93.7%,–,103%,101%,80.3%,82.3%,103%,103%,92.5%,100%,91%
C[C@]12CC[C@@H]3c4cc(OC(F)F)c(OS(N)(=O)=O)cc4CC[C@H]3[C@@H]1CC[C@@H]2O,46.3%,32.6%,40.1%,94.2%,44.9%,–,-8.42% (active),16.5%,18.7%,–,35.3%,49.3%,63.2%,40.8%,34.5%,-49.8% (active),27.8%,-1.45% (active),17.8%
COc1ccc2c(c1OC)C(=O)O[C@H]2[C@H]1c2c(cc3c(c2OC)OCO3)CCN1C,106%,100%,85.9%,122%,95.8%,80.3%,93.1%,101%,116%,–,95.8%,96.2%,–,111%,102%,124%,96.5%,84.7%,107%
CC1=NN(c2ccc(S(=O)(=O)O)cc2)C(=O)C1N=Nc1ccc(-c2ccc(N=Nc3ccc(OS(=O)(=O)c4ccc(C)cc4)cc3)c(S(=O)(=O)O)c2)cc1 (stereo not drawn),78.8%,93.6%,69.8%,97.2%,102%,100%,95.2%,67.8%,84.3%,–,102%,76.6%,93.8%,95.4%,-7.99% (active),111%,80%,97.9%,74.5%
CCOC(=O)c1cn2ncnc(Oc3ccc(NC(=O)NCCN(C)C)c(Cl)c3)c2c1C,112%,63.9%,62.1%,105%,84.5%,65.8%,57.5%,43.4%,53.9%,-13.1% (active),78.9%,91.6%,82.4%,94.1%,78.7%,75%,85.6%,88.7%,–
NC1=C(c2nn[nH]n2)C(c2ccccc2Cl)c2ccc3ccccc3c2O1 (stereo not drawn),89.7%,84%,60%,74.9%,77.5%,36.9%,48%,77.5%,70.9%,–,–,109%,81.5%,86.2%,63.2%,69.6%,80.3%,55.9%,71.7%
CCOC(=O)/C(C#N)=C\Nc1ccc2ncnc(Nc3ccc(Cl)cc3Cl)c2c1,110%,89.5%,42%,44.2%,62.9%,39%,48.7%,70.9%,58.8%,–,87%,82.2%,–,97%,55%,67.6%,75.5%,85.4%,79.5%
NCCCNc1nc2ccccc2c2c(=O)c3cc(C(F)(F)F)ccc3sc12,89.7%,51.9%,31.9%,51.9%,-10.8% (active),-67.7% (active),23.6%,5.18% (active),–,-14.9% (active),0.22% (active),69.8%,-45% (active),84.3%,34.8%,-72.4% (active),12.2%,-15.9% (active),–
COc1nc2ccc(C)cc2cc1-c1nc2c(cnn2-c2ccccc2)c(=O)[nH]1,60.5%,98.3%,69.4%,109%,94.3%,86.9%,72.7%,79.4%,75.2%,–,94%,94.5%,94.9%,73.6%,77.4%,50.2%,90.6%,74.3%,80.8%
Cc1cc(=O)[nH]c(=O)n1Cc1cn(-c2c3ccccc3nc3ccccc23)nn1,107%,88.7%,82.6%,96.1%,87.4%,91%,101%,64.7%,48.5%,11.4%,–,120%,106%,96.2%,33%,90.7%,100%,106%,55.5%
